# Test results from publication PMC8384837, “Expanding the binding specificity for RNA recognition by a PUF domain”.
# Tests used:
# Test in all cases: yeast three-hybrid, YBZ-1, SC-Leu-His + 0.5 mM 3-AT, 4 days
# Settings in all cases: tags: N-Gal4 AD-HA kept; label: inside an RPR1-promoter hybrid RNA with tandem MS2 sites; ssRNA
# [1] = biological target: PUM1 PUF domain R5-RGV (Homo sapiens, UniProt Q14671 828-1176, C1007R;R1008G;Q1011V)
# Method in brief: (§1)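 The interaction score is the log change in how often each variant appears, from input to selection. Frequencies came from PCR-amplified, Illumina-sequenced repeat regions of Pumilio-1 PUF domain libraries grown in strain YBZ-1 (LexA–MS2 coat fusion, HIS3 reporter) alongside matching RNA elements. Input plates were SC-Leu and selection plates were SC-Leu-His + 0.5 mM 3-AT, each for four days, and the log2 calculation used a pseudocount of 1 where a variant was absent.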
# [2] = biological target: PUM1 PUF domain R5-RQT (Homo sapiens, UniProt Q14671 828-1176, C1007R;R1008Q;Q1011T)
# Method in brief: as §1
# [3] = biological target: PUM1 PUF domain R5-KLI (Homo sapiens, UniProt Q14671 828-1176, C1007K;R1008L;Q1011I)
# Method in brief: as §1
# [4] = biological target: PUM1 PUF domain R5-KSD (Homo sapiens, UniProt Q14671 828-1176, C1007K;R1008S;Q1011D)
# Method in brief: as §1
# [5] = biological target: PUM1 PUF domain R5-RYI (Homo sapiens, UniProt Q14671 828-1176, C1007R;R1008Y;Q1011I)
# Method in brief: as §1
# [6] = biological target: PUM1 PUF domain R3-DYS (Homo sapiens, UniProt Q14671 828-1176, C935D;R936Y;Q939S)
# Method in brief: as §1
# [7] = biological target: PUM1 PUF domain R5-PFG (Homo sapiens, UniProt Q14671 828-1176, C1007P;R1008F;Q1011G)
# Method in brief: as §1
# [8] = biological target: PUM1 PUF domain R4-KGY (Homo sapiens, UniProt Q14671 828-1176, N971K;H972G;Q975Y)
# Method in brief: as §1
# [9] = biological target: PUM1 PUF domain R4-WGA (Homo sapiens, UniProt Q14671 828-1176, N971W;H972G;Q975A)
# Method in brief: as §1
# [10] = biological target: PUM1 PUF domain R4-IML (Homo sapiens, UniProt Q14671 828-1176, N971I;H972M;Q975L)
# Method in brief: as §1
# [11] = biological target: PUM1 PUF domain R8-KHQ (Homo sapiens, UniProt Q14671 828-1176, N1122K;Y1123H)
# Method in brief: as §1
# [12] = biological target: PUM1 PUF domain R8-RYF (Homo sapiens, UniProt Q14671 828-1176, N1122R;Q1126F)
# Method in brief: as §1
# [13] = biological target: PUM1 PUF domain R4-SQR (Homo sapiens, UniProt Q14671 828-1176, N971S;H972Q;Q975R)
# Method in brief: as §1
# [14] = biological target: PUM1 PUF domain R3-YYA (Homo sapiens, UniProt Q14671 828-1176, C935Y;R936Y;Q939A)
# Method in brief: as §1
# [15] = biological target: PUM1 PUF domain R3-RAQ (Homo sapiens, UniProt Q14671 828-1176, C935R;R936A)
# Method in brief: as §1
# [16] = biological target: PUM1 PUF domain R3-WAR (Homo sapiens, UniProt Q14671 828-1176, C935W;R936A;Q939R)
# Method in brief: as §1
# [17] = biological target: PUM1 PUF domain R7-GND (Homo sapiens, UniProt Q14671 828-1176, S1079G;E1083D)
# Method in brief: as §1
# PUM1 PUF domain R4-WGA, sequence (Q14671 828-1176 N971W/H972G/Q975A): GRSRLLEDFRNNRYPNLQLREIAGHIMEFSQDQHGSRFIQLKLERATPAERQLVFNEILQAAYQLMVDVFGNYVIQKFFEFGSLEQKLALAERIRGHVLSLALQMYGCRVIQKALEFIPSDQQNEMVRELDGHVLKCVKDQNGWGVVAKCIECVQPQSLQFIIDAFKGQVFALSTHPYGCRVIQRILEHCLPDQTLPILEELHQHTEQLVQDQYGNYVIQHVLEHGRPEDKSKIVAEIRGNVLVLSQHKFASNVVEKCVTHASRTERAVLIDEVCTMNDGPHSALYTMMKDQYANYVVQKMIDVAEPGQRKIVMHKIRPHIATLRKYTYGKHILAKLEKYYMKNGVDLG
# PUM1 PUF domain R5-RQT, sequence (Q14671 828-1176 C1007R/R1008Q/Q1011T): as the sequence (Q14671 828-1176 N971W/H972G/Q975A) above, with W144N, G145H, A148Q, C180R, R181Q, Q184T counted along it
# PUM1 PUF domain R3-WAR, sequence (Q14671 828-1176 C935W/R936A/Q939R): as the sequence (Q14671 828-1176 N971W/H972G/Q975A) above, with C108W, R109A, Q112R, W144N, G145H, A148Q counted along it
# PUM1 PUF domain R5-RGV, sequence (Q14671 828-1176 C1007R/R1008G/Q1011V): as the sequence (Q14671 828-1176 N971W/H972G/Q975A) above, with W144N, G145H, A148Q, C180R, R181G, Q184V counted along it
# PUM1 PUF domain R5-KSD, sequence (Q14671 828-1176 C1007K/R1008S/Q1011D): as the sequence (Q14671 828-1176 N971W/H972G/Q975A) above, with W144N, G145H, A148Q, C180K, R181S, Q184D counted along it
# PUM1 PUF domain R8-RYF, sequence (Q14671 828-1176 N1122R/Q1126F): as the sequence (Q14671 828-1176 N971W/H972G/Q975A) above, with W144N, G145H, A148Q, N295R, Q299F counted along it
# PUM1 PUF domain R4-IML, sequence (Q14671 828-1176 N971I/H972M/Q975L): as the sequence (Q14671 828-1176 N971W/H972G/Q975A) above, with W144I, G145M, A148L counted along it
# PUM1 PUF domain R3-DYS, sequence (Q14671 828-1176 C935D/R936Y/Q939S): as the sequence (Q14671 828-1176 N971W/H972G/Q975A) above, with C108D, R109Y, Q112S, W144N, G145H, A148Q counted along it
# PUM1 PUF domain R8-KHQ, sequence (Q14671 828-1176 N1122K/Y1123H): as the sequence (Q14671 828-1176 N971W/H972G/Q975A) above, with W144N, G145H, A148Q, N295K, Y296H counted along it
# PUM1 PUF domain R4-SQR, sequence (Q14671 828-1176 N971S/H972Q/Q975R): as the sequence (Q14671 828-1176 N971W/H972G/Q975A) above, with W144S, G145Q, A148R counted along it
# PUM1 PUF domain R5-PFG, sequence (Q14671 828-1176 C1007P/R1008F/Q1011G): as the sequence (Q14671 828-1176 N971W/H972G/Q975A) above, with W144N, G145H, A148Q, C180P, R181F, Q184G counted along it
# PUM1 PUF domain R3-RAQ, sequence (Q14671 828-1176 C935R/R936A): as the sequence (Q14671 828-1176 N971W/H972G/Q975A) above, with C108R, R109A, W144N, G145H, A148Q counted along it
# PUM1 PUF domain R3-YYA, sequence (Q14671 828-1176 C935Y/R936Y/Q939A): as the sequence (Q14671 828-1176 N971W/H972G/Q975A) above, with C108Y, R109Y, Q112A, W144N, G145H, A148Q counted along it
# PUM1 PUF domain R5-KLI, sequence (Q14671 828-1176 C1007K/R1008L/Q1011I): as the sequence (Q14671 828-1176 N971W/H972G/Q975A) above, with W144N, G145H, A148Q, C180K, R181L, Q184I counted along it
# PUM1 PUF domain R4-KGY, sequence (Q14671 828-1176 N971K/H972G/Q975Y): as the sequence (Q14671 828-1176 N971W/H972G/Q975A) above, with W144K, A148Y counted along it
# PUM1 PUF domain R7-GND, sequence (Q14671 828-1176 S1079G/E1083D): as the sequence (Q14671 828-1176 N971W/H972G/Q975A) above, with W144N, G145H, A148Q, S252G, E256D counted along it
# PUM1 PUF domain R5-RYI, sequence (Q14671 828-1176 C1007R/R1008Y/Q1011I): as the sequence (Q14671 828-1176 N971W/H972G/Q975A) above, with W144N, G145H, A148Q, C180R, R181Y, Q184I counted along it
sequence,measurement,setting,value
GGCUAGAACUAGUGGAUCCCCCGGCGCCCGGCGGCUCGAGCCCGGGUAAGUGUCAAUAGUCUGCAUGCCGCCGGGCGCCAUGCCUGCAGGUCGACUCUAGAAAACAUG,binding signal,[1],2.55 log2 enrichment (interaction score)
same,binding signal,[2],4.99 log2 enrichment (interaction score)
same,binding signal,[3],2.75 log2 enrichment (interaction score)
same,binding signal,[4],2.5 log2 enrichment (interaction score)
same,binding signal,[5],3.71 log2 enrichment (interaction score)
GGCUAGAACUAGUGGAUCCCCCGGCGCCCGGCGGCUCGAGCCCGGGUAAGUGUUAAUAGUCUGCAUGCCGCCGGGCGCCAUGCCUGCAGGUCGACUCUAGAAAACAUG,binding signal,[1],0.34 log2 enrichment (interaction score)
same,binding signal,[4],1.41 log2 enrichment (interaction score)
GGCUAGAACUAGUGGAUCCCCCGGCGCCCGGCGGCUCGAGCCCGGGUAAGUGUAAAUAGUCUGCAUGCCGCCGGGCGCCAUGCCUGCAGGUCGACUCUAGAAAACAUG,binding signal,[6],4.59 log2 enrichment (interaction score)
same,binding signal,[2],1.57 log2 enrichment (interaction score)
same,binding signal,[7],6.32 log2 enrichment (interaction score)
same,binding signal,[8],4.05 log2 enrichment (interaction score)
same,binding signal,[9],3.8 log2 enrichment (interaction score)
GGCUAGAACUAGUGGAUCCCCCGGCGCCCGGCGGCUCGAGCCCGGGUAAGUGUAGAUAGUCUGCAUGCCGCCGGGCGCCAUGCCUGCAGGUCGACUCUAGAAAACAUG,binding signal,[10],3.09 log2 enrichment (interaction score)
GGCUAGAACUAGUGGAUCCCCCGGCGCCCGGCGGCUCGAGCCCGGGUAAGCGUAAAUAGUCUGCAUGCCGCCGGGCGCCAUGCCUGCAGGUCGACUCUAGAAAACAUG,binding signal,[11],4.7 log2 enrichment (interaction score)
same,binding signal,[12],4.88 log2 enrichment (interaction score)
GGCUAGAACUAGUGGAUCCCCCGGCGCCCGGCGGCUCGAGCCCGGGUAAGUGUACAUAGUCUGCAUGCCGCCGGGCGCCAUGCCUGCAGGUCGACUCUAGAAAACAUG,binding signal,[13],3.07 log2 enrichment (interaction score)
same,binding signal,[9],3.39 log2 enrichment (interaction score)
GGCUAGAACUAGUGGAUCCCCCGGCGCCCGGCGGCUCGAGCCCGGGUAAGUGUAAUUAGUCUGCAUGCCGCCGGGCGCCAUGCCUGCAGGUCGACUCUAGAAAACAUG,binding signal,[14],3.25 log2 enrichment (interaction score)
same,binding signal,[15],3.8 log2 enrichment (interaction score)
same,binding signal,[16],2.65 log2 enrichment (interaction score)
GGCUAGAACUAGUGGAUCCCCCGGCGCCCGGCGGCUCGAGCCCGGGUAAGUGUAAGUAGUCUGCAUGCCGCCGGGCGCCAUGCCUGCAGGUCGACUCUAGAAAACAUG,binding signal,[16],2.85 log2 enrichment (interaction score)
GGCUAGAACUAGUGGAUCCCCCGGCGCCCGGCGGCUCGAGCCCGGGUAAGUUUAAAUAGUCUGCAUGCCGCCGGGCGCCAUGCCUGCAGGUCGACUCUAGAAAACAUG,binding signal,[17],3.28 log2 enrichment (interaction score)
